Compound activity: PubChem BioAssay, The Scripps Research Institute Molecular Screening Center
Rows were chosen to be rich in hits. Some 2.6% of all compounds tested hit in one or more screens of this group.
S1P1 agonist: S1P1 (human) receptor agonism; P21453; activation, % at 4.5 µM; 1.5% of 16,000 active; S1P1 agonist cell-based reporter assay; in the data active means activation above about 80%
OPRK1 antag MB: blocks the human kappa opioid receptor, Maybridge compounds; AID 652031; inhibition, % at 9 µM; P41145; 0.4% of 16,000 active; OPRK1 cells, antagonist mode, fluorescence readout; in the data active means inhibition above about 50%
Target sequence (P41145 whole entry, looked up): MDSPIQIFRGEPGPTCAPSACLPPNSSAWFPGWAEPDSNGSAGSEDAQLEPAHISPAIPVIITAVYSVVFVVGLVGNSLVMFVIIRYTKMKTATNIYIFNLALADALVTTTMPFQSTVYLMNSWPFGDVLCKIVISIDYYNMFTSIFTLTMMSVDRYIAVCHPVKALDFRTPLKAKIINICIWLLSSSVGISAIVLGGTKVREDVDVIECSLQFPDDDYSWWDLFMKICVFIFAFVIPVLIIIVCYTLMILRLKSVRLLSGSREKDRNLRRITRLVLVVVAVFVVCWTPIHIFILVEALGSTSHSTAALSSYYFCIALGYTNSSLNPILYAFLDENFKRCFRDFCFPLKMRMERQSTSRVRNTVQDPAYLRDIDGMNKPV
PME-1 Maybr inh: inhibitors of human PME-1 in Maybridge library; Q9Y570; recombinant PME-1, FP-Rh probe fluorescence polarization; inhibition, % at 9 µM; 0.5% of 16,000 active; in the data active means inhibition above about 30%
TLR4 MyD88 blk: TLR4-MyD88 interaction inhibition. Cell-based TLR4-MyD88 binding inhibition assay. 0.06% of 16,000 active. inhibition, % at 10 µM; in the data active means inhibition above about 45%
NOTCH ag: agonists of NOTCH signaling. AID 434982. NOTCH signaling luciferase reporter cells, luminescence. 0.4% of 15,000 active. activation, % at 2.5 µM; in the data active means activation above about 2.2%
* = called active by the depositor; nt = not tested or not shown.

SMILES	S1P1 agonist	OPRK1 antag MB	PME-1 Maybr inh	TLR4 MyD88 blk	NOTCH ag
Cc1sc(-c2ccccc2)nc1CC(=O)NNC(=O)c1cccc(OC(F)(F)F)c1	20.0	-9.8	-4.8	7.0	2.5*
CCOC(=O)/C(=N\O)C1=CSC2=NNC(C)(C)N12	94.2*	24.8	-55.1	5.8	-0.8
O=C(CSc1nc2ccccc2c(=O)[nH]1)c1cc2ccccc2o1	91.8*	1.7	-6.3	-3.6	-0.3
Cc1cc2c(NC(=O)c3ccccc3C(=O)O)cccc2nn1	2.6	6.1	-1.8	6.7	1.3
CC1CC(NC(=S)NCCO)CC(C)(C)C1 (stereo not given)	1.1	-13.7	-13.7	2.8	1.4
CCOC(=O)c1sc(COc2cccc(Cl)c2)nc1C	90.8*	2.9	-0.1	-1.3	-0.7
CNc1ccc(Cl)cc1C(=O)NC1CC(C)CC(C)(C)C1 (stereo not given)	-5.0	-13.1	1.1	-6.8	2.6*
COCCCNC(=S)N/N=C/c1ccc(-c2ccc(OC)cc2)s1	41.0	-22.4	0.8	-33.3	-0.8
O=c1c(=NO)c(=O)c2ccccc12	1.9	6.4	4.5	-8.6	2.3*
Cc1csc2ncnc(NNC(=O)c3ccc(Cl)cc3)c12	35.1	-13.4	2.2	0.6	-1.0
c1coc(-c2nc3ccccc3nc2-c2ccco2)c1	-4.2	-11.9	-2.6	-0.7	-0.2
O=C1c2ccccc2S(=O)(=O)N1CCS(=O)(=O)c1ccc(Cl)cc1Cl	90.6*	-18.9	2.4	nt	-0.9
O=S(=O)(Nc1ccccc1C(F)(F)F)c1ccc(-c2ccccn2)s1	15.0	21.6	22.0	2.8	nt
CS(=O)(=O)/C(C#N)=C\c1ccc(Cl)s1	-4.7	57.3*	6.0	5.7	-0.7
CSc1ccc(C(F)(F)F)cc1NC=C(C#N)C#N	89.5*	26.5	2.8	-2.4	-0.3
CCCCCCCCCCCC1SC[C@@H](C(=O)O)N1C(C)=O (stereo not given in full)	3.4	19.2	9.6	5.7	0.8
O=C1Nc2ccccc2/C1=C\c1c[nH]c2ccccc12	19.2	5.6	34.5*	3.7	-0.2
Cc1ccc(Cn2nc(C(=O)O/N=C(\N)c3ccccc3)cc2C)cc1	100.4*	3.5	-13.6	-12.7	-0.2
NC(=O)c1sc(-c2ccccc2)cc1NC(=O)c1ccco1	2.2	-7.8	-11.5	-8.2	-0.5
O=C(NNC(=S)Nc1cccc(C(F)(F)F)c1)c1sc2ccccc2c1Cl	96.1*	-0.7	-21.6	-0.6	-0.3
Cc1ccc(NC(=S)NCCCNC(=O)c2cccs2)c(C)c1	-3.4	-15.4	6.8	7.9	0.0
Cc1csc2ncnc(NCCc3ccc(Cl)cc3)c12	101.5*	-6.2	5.6	-1.8	-6.2
CCCOc1ccc(NC(C)=O)cc1	-8.6	-4.5	5.4	-0.8	5.0*
Cc1cc(S(=O)(=O)NNc2ncnc3c2cnn3C)c(C)cc1Cl	1.8	0.3	0.4	0.6	0.6
Cc1ccc([N+](=O)[O-])cc1S(N)(=O)=O	-4.6	-0.5	0.2	11.8	-0.3
SMILES	S1P1 agonist	OPRK1 antag MB	PME-1 Maybr inh	TLR4 MyD88 blk	NOTCH ag
Nc1cnc(Oc2c(Cl)cccc2Cl)c(C(F)(F)F)c1	86.2*	-0.1	3.7	9.7	-0.5
S=c1[nH]nc(Cc2ccc(Cl)c(Cl)c2)o1	-2.9	-7.0	3.7	-6.1	-0.4
N#Cc1c(N)nc(Sc2ccc(Cl)cc2)c(C#N)c1-c1cccs1	-3.3	10.9	-37.5	-0.2	-0.5
Cn1c(=O)c2c(NCc3ccccc3)cc(=O)n(C)c2n(C)c1=O	-37.3	16.6	-0.5	-9.8	8.5*
Cc1nn(-c2ccccc2)c(C)c1C(=O)Oc1ccccc1	26.5	22.9	0.3	-4.8	-0.2
Cc1cc2c(N)cccc2nn1	-21.2	-0.7	105.6*	0.7	-0.8
CSc1nc(=O)[nH]nc1C	-5.5	9.4	1.2	-0.9	-0.1
CCOC(=O)c1cc(C#N)c(N2CCC(C(=O)OCC)CC2)nc1C(F)(F)F	-5.2	35.7	2.8	-15.0	nt
Cc1cc(C)c(C(=O)N2CCOCC2)c(CC(C)(C)C(=O)O)c1	0.7	11.1	3.2	-13.6	-0.5
O=C(CCn1cccc(C(F)(F)F)c1=O)Nc1ccc(Cl)cc1	-17.8	-2.1	4.9	-1.6	-0.5
O=S(=O)(Nc1ccc(-c2csnn2)cc1)c1ccc(Cl)cc1	-3.2	8.2	-7.8	-25.5	-0.5
COc1ccc(C(N)=S)cc1[N+](=O)[O-]	13.4	11.5	3.7	0.8	0.7
COc1ccc(-c2ccnc(SCC(=O)NC3Cc4ccccc4C3)n2)cc1	-4.9	-8.3	5.2	-1.9	-0.2
COc1ccc(C(=O)N/N=C(/C(=O)O)c2ccccc2)cc1	-10.9	8.6	-1.4	5.2	0.0
N=C(N)SCc1csc2ccccc12	19.7	-4.8	3.2	-11.0	2.4*
Cc1cc(C(=O)Oc2ccccc2)oc(=O)c1	-2.3	12.1	1.6	-5.4	-0.7
CC(C)(C)C(=O)OCc1nc(-c2ccc3c(c2)OCO3)cs1	92.2*	3.8	-0.1	11.3	-0.5
O=C(Nc1ccc([N+](=O)[O-])cc1)Nc1csc(-c2cccnc2)n1	10.6	51.8*	-72.9	9.4	-0.9
Cc1csc(SCC(=O)NNC(=O)c2ccc([N+](=O)[O-])o2)n1	3.5	22.9	-0.1	-7.6	0.1
CCOC(=O)c1cc(NC(=O)Nc2cccc(Cl)c2)ccc1Oc1cncc(Cl)c1	80.1*	19.6	-184.0	-0.7	1.7
O=[N+]([O-])c1ccc(N2CCc3ccccc32)cc1	44.6	64.6*	9.4	24.4	0.9
COc1ccc(Br)c(C(=O)/C(C#N)=C/c2ccc(N(C)C)cc2)c1	1.3	-7.6	7.6	-7.9	-0.2
COC(=O)CO/N=C/c1ccc(Cl)cc1Cl	13.7	8.3	-2.4	0.1	0.8
CCOC(=O)c1cc(C(=O)OC)c(C)nc1N1CCC(NC2CCCCC2O)CC1 (stereo not given)	-3.5	91.7*	-0.2	-6.1	-0.1
O=C(CSc1nccc(-c2cc(-c3ccccc3)no2)n1)Nc1ccc(C(F)(F)F)cc1	-1.0	2.3	-17.0	-1.2	-6.2
SMILES	S1P1 agonist	OPRK1 antag MB	PME-1 Maybr inh	TLR4 MyD88 blk	NOTCH ag
c1ccc2c(c1)-c1ccccc1C2c1ccncc1	9.0	7.1	-10.5	-2.4	2.3*
O=C1c2ccc(Cl)c3c(N4CCSCC4)ccc(c23)C(=O)N1c1ccccc1	9.2	57.8*	-0.1	11.7	-0.3
CCOC(=O)c1sc(SCc2ccc(Cl)cc2)nc1C	76.9	1.2	0.3	4.5	-0.5
Cc1c(C(=O)CC#N)sc2ccc(Cl)cc12	-8.1	-3.6	0.0	3.9	0.7
CCN(CC)c1ccc(C#N)cc1	-2.6	-3.5	5.3	-7.7	0.1
COC(=O)c1cc(NC(=S)NC(=O)c2ccccc2)ccc1N1CCOCC1	88.0*	9.2	0.9	6.3	-0.5
FC(F)(F)c1cnc(NCCCNC(=S)Nc2cccnc2)c(Cl)c1	24.4	14.5	5.5	-0.2	2.8*
